# Assay outcomes as filed in PubChem BioAssay.
# IMPase inh = qHTS Assay for Identifying the Cell-Membrane Permeable IMPase Inhibitors. Inositol monophosphatase 1 (Rattus norvegicus), P97697. CHO-M1 cells, IP1 accumulation, HTRF TR-FRET ratio. inhibition (IP1 accumulation), % at 46.1 µM. 120,000 tested, under 10 active. AID 901, 2007; active = well fitted curve in the direction sought with a large enough effect in the signal ratio, not every such curve was filed as active; inconclusive = small, poorly fitted or top-dose-only effect, or a change in a side signal; inactive = no such curve, though single readings can be large or run the other way; the % refers to the signal ratio;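 note: cells stimulated with carbachol in lithium chloride buffer; plate controls were DMSO basal wells for no effect and reference inhibitor wells for full effect; higher means more IMPase inhibition seen as more IP1 and lower FRET ratio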
#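 In this qHTS, compounds (final up to 46 uM) act on CHO-M1 cells that are then activated through the M1 receptor with carbachol, in pH 7.4 buffer containing 50 mM LiCl, for 30 min. IP1 accumulation is quantified by the IP-One immunoassay.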
# ALDH1A1 inh = qHTS Assay for Inhibitors of Aldehyde Dehydrogenase 1 (ALDH1A1); Purified ALDH1A1, NADH fluorescence, propionaldehyde substrate; Potency, µM (top dose mostly 75.3 µM), for the others: at the top dose activity, negative = inhibition, hits mostly inhibitors; hit rate 7.3% among 220,000;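 note: potency is the fitted concentration of half-maximal effect; plate controls were no enzyme wells and a reference inhibitor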
# Target sequence (P00352 whole entry, looked up): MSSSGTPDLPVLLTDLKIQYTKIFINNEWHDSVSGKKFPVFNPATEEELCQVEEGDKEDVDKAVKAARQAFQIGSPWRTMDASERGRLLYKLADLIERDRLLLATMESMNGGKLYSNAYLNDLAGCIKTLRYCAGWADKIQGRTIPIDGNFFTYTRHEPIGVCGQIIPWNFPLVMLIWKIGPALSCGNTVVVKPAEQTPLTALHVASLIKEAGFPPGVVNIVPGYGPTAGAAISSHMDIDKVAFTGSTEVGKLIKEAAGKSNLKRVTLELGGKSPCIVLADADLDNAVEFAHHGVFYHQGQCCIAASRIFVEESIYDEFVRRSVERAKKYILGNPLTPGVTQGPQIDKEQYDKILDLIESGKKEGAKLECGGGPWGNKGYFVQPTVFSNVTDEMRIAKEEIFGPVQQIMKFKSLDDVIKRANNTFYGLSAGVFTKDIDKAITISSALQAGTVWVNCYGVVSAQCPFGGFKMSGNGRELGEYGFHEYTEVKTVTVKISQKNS
# PNC assembly inh = High Content Assay for Compounds that inhibit the Assembly of the Perinucleolar Compartment. activity change (PNC), negative = inhibition, % at 10 µM. hit rate 3.1% among 140,000. PC3M PTB-GFP, PNC prevalence imaging, 16 h; active compounds read low;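 active = readout at or below -70, meaning at least 70% loss of cells showing the perinucleolar compartment, a nuclear body marking cancer cells; inconclusive = readout between -30 and a set limit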;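 note: plate controls were DMSO wells for no effect and camptothecin positive control wells for full effect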
#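 PC3M cells stably expressing PTB-GFP, 750–1000 cells/well, treated 16 h at 37 °C with compound (23 nl of library stock), in duplicate. After paraformaldehyde fixation and Hoechst stain, imaged at 20x; PNC prevalence scored by image analysis.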
# ALOX12 inhib = qHTS Assay for Inhibitors of 12-hLO (12-human lipoxygenase); Polyunsaturated fatty acid lipoxygenase ALOX12 (Homo sapiens), P18054; hit rate 0.12% among 150,000; purified 12-hLO, xylenol orange hydroperoxide absorbance; Potency, µM (top dose mostly 57.1 µM), inactives show at the top dose activity change, negative = inhibition, hits mostly inhibitors; AID 1452, 2008; active = well fitted curve in the direction sought with a large enough effect; inconclusive = small, poorly fitted or top-dose-only effect, or another doubt; inactive = no such curve, though single readings can be large; an effect the other way counts as inactive or inconclusive; note: potency is the fitted concentration of half-maximal effect; nearly all actives have a fitted effect of over 55% in size
#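 Purified human 12hLO (150 nM final) was preincubated with compounds for 15 min at room temperature in 25 mM Hepes pH 7.0, 0.01% Triton X-100, then reacted with 40 uM arachidonic acid for 30 min. Hydroperoxide was detected with ferrous iron/xylenol orange.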
# HPGD inh = qHTS Assay for Inhibitors of HPGD (15-Hydroxyprostaglandin Dehydrogenase) | 15-hydroxyprostaglandin dehydrogenase [NAD(+)] (Homo sapiens), P15428 | purified HPGD, NADH fluorescence kinetic, PGE2 substrate | Potency, µM, for inactives: top-dose activity change, negative = inhibition, hits mostly inhibitors | hit rate 4.3% among 150,000; note: potency is the fitted concentration of half-maximal effect
# Target sequence (P15428 whole entry, looked up): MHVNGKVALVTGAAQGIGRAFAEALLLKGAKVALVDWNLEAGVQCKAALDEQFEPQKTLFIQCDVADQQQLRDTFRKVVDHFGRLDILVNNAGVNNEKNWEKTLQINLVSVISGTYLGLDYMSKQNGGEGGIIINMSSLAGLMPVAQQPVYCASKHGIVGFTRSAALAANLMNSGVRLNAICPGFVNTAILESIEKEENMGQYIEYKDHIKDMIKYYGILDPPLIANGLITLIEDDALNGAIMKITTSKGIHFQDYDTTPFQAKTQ
#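 20 nM HPGD preincubated 15 min at room temperature with compound in 50 mM Tris-HCl pH 8, 0.01% Tween 20. Started with 1 mM NAD+ and 30 uM prostaglandin E2; NADH fluorescence (360/450 nm) read 5 times over 30-s intervals, last minus first.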
# IMPase Li inh = qHTS Assay for Identifying the Cell-Membrane Permeable IMPase Inhibitors: Potentiation with Lithium; Potency, µM (highest dose often 59.4 µM), for the others: at the top dose activity, negative = IMPase inhibition, hits mostly inhibitors; AID 1457, 2008; hit rate 0.35% among 210,000; CHO-M1 cells, IP1 TR-FRET (IP-One), carbachol + lithium; active = well fitted curve in the direction sought with a large enough effect; inconclusive = small, poorly fitted or top-dose-only effect, or another doubt; inactive = no such curve, though single readings can be large; an effect the other way counts as inactive or inconclusive;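 note: IP1 builds up when IMPase is blocked and the TR-FRET signal falls; potency is the fitted concentration of half-maximal effect; plate controls were basal vehicle for no effect and high inhibitor control for full effect; nearly all actives have a fitted effect of over 50% in size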
#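 Lithium-sensitised IP1 accumulation assay; M1-expressing CHO cells treated 30 min at 37C with compound. Competitive antibody detection by time-resolved FRET followed a 10 min room-temperature lysis step.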
# An asterisk follows results filed as active; ? = inconclusive; . = no result given; [ ] = remark or other dose. Only some compounds are listed: those with a hit (about 11% of all), similar ones and a draw of the others. Unless noted, calls come from the whole dose curve; as a rule, active = well fitted inhibition curve with a large enough effect (not every such curve was filed as active); inconclusive = small, poorly fitted or top-dose-only effect, or another doubt; inactive = no such curve, though single readings can be large or run the other way. Unless noted, % is set by controls: 0 for no effect and ±100 for the full control effect.
SMILES,IMPase inh,ALDH1A1 inh,PNC assembly inh,ALOX12 inhib,HPGD inh,IMPase Li inh
Cc1cccc(NC(=O)CSC2=Nc3ccccc3C3=NC(CCC(=O)NCc4ccc(F)cc4)C(=O)N23)c1 (stereo not drawn),1,.,.,.,.,.
Cc1cccc(NC2=C(NCCO)C(=O)c3ccccc3C2=O)c1,.,25µM*,-28,-12%,-6%,26%
Cc1cc(C)c(NC(=S)NC(=O)c2ccc(-c3ccccc3)cc2)c(C)c1,-11,10µM*,24,4%,-8%,7%
CCCCCCCC/C=C\CCCCCCCC(=O)OCC(CO)OC(=O)CCCCCCC/C=C\CCCCCCCC (stereo not drawn),.,2%,.,0%,-2%,-7%
O=C(CSc1ncnc2ccccc12)Nc1ccc2c(c1)OCCO2,.,-3%,.,.,.,-1%
CCOC(=O)c1ccc(NS(=O)(=O)c2ccc(SC)cc2)cc1,-2,?,-27,-24%,-13%,28%[38.3 µM]
Cn1c(SCc2ccccc2)nnc1-c1ccc2c(c1)OCO2,-8,-1%,-15,-4%,-16%,22%[38.3 µM]
CCCC(C(=O)O)N1C(=O)/C(=C/c2cccn2C)SC1=S (stereo not drawn),5,-2%,?,?,18µM*,30%
COC(=O)[C@@H](NC(=O)O[C@@H]1C(=O)c2cc(OC)ccc2O[C@H]1c1ccc(OC)c(Br)c1)C(C)C,.,-7%,.,.,-19%,19%
O=C(c1cccc(C(F)(F)F)c1)N1CCN(c2cc(=O)[nH]nc2-c2ccccc2)CC1,4,3µM*,85,-3%,23%,-2%[38.3 µM]
COc1cc(NS(=O)(=O)c2ccc(NC(=S)NC(=O)c3sc4cc(F)ccc4c3Cl)cc2)nc(OC)n1,-26,8.9µM*,8,4%,16µM*,-14%
Cc1cccc(NS(=O)(=O)c2cc(C(=O)O)ccc2Cl)c1,.,-3%,.,3%,-8%,.
CC(C)Cn1c2c(c(O)c(C(=O)Nc3ncccc3O)c1=O)CCCC2,1,7.9µM*,-91*,1%,-8%,-7%[38.3 µM]
COc1cccc(Nc2ncc3nc(-c4cc(F)cc(F)c4)c(=O)n(CCC#N)c3n2)c1,.,6%,.,-15%,-14%,-14%
O=C(Cc1ccccc1)NNC(=S)Nc1ccc(Cl)cc1,.,25µM*,5,-1%,-7%,-15%
O=C(Nc1cccc(F)c1)c1ccccc1,5,2%,-1,9%,32µM*,-11%[38.3 µM]
N/C(=N\OC(=O)COc1ccc(Br)cc1)c1ccncc1,.,7%,-102*,-3%,-9%,-5%
COc1ccc(C(c2nnnn2Cc2ccccc2)N2CCN(c3ccccc3)CC2)cc1 (stereo not drawn),-6,-3%,27,-6%,-12%,16%[38.3 µM]
COc1ccc(OC)c(N=C2C(=O)Nc3ccccc32)c1,11,-12%,73,4%,-9%,27%[38.3 µM]
O=c1[nH]c(-c2ccncc2)nc2ccccc12,0,7.9µM*,7,-3%,7.1µM*,7%[38.3 µM]
O=c1ccn(CCc2c[nH]c3ccccc23)c2c1CCCC2,.,14µM*,.,.,.,4%
CCc1cccc(NCc2ccccc2-c2nnc(-c3ccccc3Cl)o2)c1,3,.,.,.,.,.
CC1(C2CC2)NC(=O)N(CC(=O)Nc2ccccc2-c2ccccc2)C1=O (stereo not drawn),.,18µM*,.,.,.,-5%
CN(N=O)C(=O)N[C@H]1C(O)C(O)C(CO)O[C@@H]1O (stereo partly drawn),.,-4%,.,2%,0%,32%
COc1ccc(/C=N/N=C2\SC(CC(=O)O)C(=O)N2c2ccccc2)cc1 (stereo not drawn),.,20µM*,53,2%,-14%,7%
SMILES,IMPase inh,ALDH1A1 inh,PNC assembly inh,ALOX12 inhib,HPGD inh,IMPase Li inh
CC1(C)CC(=O)C/C(=N\NC(=S)NCc2ccccc2)C1,.,?,.,.,.,5%
COc1ccc(C(=S)N2CCN(c3cccc(Cl)c3)CC2)c(OC)c1,.,20µM*,.,.,.,17%
CC(C)(C)c1ccc(/C=C/C(=O)N2CCCCC2)cc1,.,?,.,.,.,9%
O=C(CSc1nnnn1C1CCCCC1)N1CCN(C(=O)c2ccco2)CC1,.,?,.,.,.,19%
COc1ccc(CC(=O)NCc2nnc(SCc3ccc(C)cc3)n2C)cc1,.,-4%,-92*,0%,-12%,-5%
CCOc1ccc(C(=O)NC2CCN(S(C)(=O)=O)CC2)cc1,6,18%,-87*,2%,-3%,8%[38.3 µM]
COc1ccc(-n2c(=O)cc(N3CCN(c4ccccc4OC)CC3)[nH]c2=O)cc1,5,-2%,48,5%,-9%,16%[38.3 µM]
CC(=O)OC1CCC2(C)C3CC(=O)C4(C)C(CC5OC6(CCC(C)CO6)C(C)C54)C3CC[C@H]2C1 (stereo partly drawn),.,3%,.,0%,-7%,16%
NC[C@H]1O[C@@H](n2cnc3c(=O)[nH]c(N)nc32)[C@@H](O)[C@@H]1O,.,3%[13.5 µM],.,-8%[11.4 µM],-7%,8%
C/C(=N/Nc1ccc(C(=O)O)cc1)c1ccc(O)c(O)c1O,.,?,35,6%,25µM*,20%
COc1ccccc1-n1c(/C=C/c2c(C)n(C)c3ccccc23)nc2ccccc2c1=O,2,.,.,.,.,.
C/C(=N\Nc1nc2c(s1)CCCC2)c1ccc(Cl)cc1,10,28µM*,?,?,-14%,4%[38.3 µM]
CCOc1ccc(NC(=O)Cn2nnc(C(=O)NCc3ccco3)c2N)cc1,-6,1%,-23,1%,8%,-22%[38.3 µM]
COCCn1c(=O)c(CCc2ccccc2)nc2cnc(Oc3ccc(OC)cc3)nc21,.,?,.,.,.,11%
COc1ccccc1C1C(C(=O)c2cc3ccccc3o2)=C(O)C(=O)N1CCN(C)C (stereo not drawn),-27,20µM*,16,10%,-13%,8.9µM*
CCOc1ccccc1NC(=O)CSC1=Nc2ccccc2C2=NC(CC(=O)NCc3ccc4c(c3)OCO4)C(=O)N12 (stereo not drawn),-2,.,.,.,.,.
COc1ccc(Nc2cnn(-c3nc4ccccc4s3)c(=O)c2Cl)cc1,.,8.9µM*,38,-3%,-24%,-10%
CCC(=O)OCn1nnc2ccccc2c1=O,.,-2%,.,.,.,2%
CN(C)c1ccc(-c2cncnc2NCc2ccccc2)cc1,.,?,.,1%,?,7%
O=C1CCN(N=Nc2cccc(Cl)c2)N1,2,20µM*,-23,-19%,?,30%[38.3 µM]
CN1CC[C@@]2(CCCN(S(=O)(=O)c3ccccc3)C2)C1,.,-15%,.,-6%,-10%,-25%
COc1ccccc1CCn1c(=O)c(-c2ccccc2)nc2cncnc21,.,-9%,.,6%,-3%,4%
